Data on 36 molecules can be found in PubChem BioAssay.

For the first experiment, the target named is Carbonic anhydrase 2 (Homo sapiens) (UniProt P00918). As to the kind of experiment: compounds binding carbonic anhydrase 2 – biochemical, small-molecule microarray, Alexa647-labelled CAII, profiling panel (AID 1122). Conditions: CAII-A647 binding fluorescence, higher = more signal.
Consider `COC(=O)C(CC#Cc1ccc2c(c1)[C@]1(C(=O)N2)[C@H](c2ccc(O)cc2)N2[C@H](c3ccccc3)[C@H](c3ccccc3)OC(=O)[C@H]2[C@@H]1C(=O)N1CCc2cc(OC)c(OC)cc2C1)C(=O)OC`, for which the composite z-score was 0.366.

For the molecule `C=CCNC(=O)[C@@H]1[C@H]2C(=O)O[C@H](c3ccccc3)[C@H](c3ccccc3)N2[C@H](c2ccccc2OCCO)[C@@]12C(=O)N(C(=O)OCCOC)c1ccc(C#CCCO)cc12`, the composite z-score was found to be 0.64. Same read-out and setting: the result for `COc1ccc(CCNC(=O)[C@@]2(Sc3ccc(C)cc3)CC(=O)N(Cc3cc(C(F)(F)F)cc(C(F)(F)F)c3)[C@@H]2c2ccc(CO)cc2)cc1` reads 0.711; that for `Cc1ccccc1C(O)C1C=CC2C(=O)N(c3ccccc3)C(=O)C2N1Nc1ccccc1F` (stereo not given), 0.77; that for `NCCCC[C@@H]1NC(=O)[C@H]2C[C@@H](C(=O)NCc3ccc(F)cc3)[C@@H](c3cccc(OCCO)c3)N2C1=O`, 0.549. Still for that read-out and setting: then `Cc1c(NC(=O)/C(C#N)=C/c2ccc(Cl)cc2)c(=O)n(-c2ccccc2)n1C`, with 0.229; and `[N-]=[N+]=NCc1ccccc1C[C@]1(C(=O)N2CCOCC2)N=C(c2ccc(OCCCO)cc2)O[C@H]1c1ccccc1CN=[N+]=[N-]`, with 0.802. On the same count and under the same terms, the result for `CCC(CC)C(O)C1C=CC2C(=O)N(C)C(=O)C2N1N1CCCCC1` (stereo not given) reads 0.755; that for `COCCOC(=O)N1C(=O)[C@@]2(c3cc(C#Cc4ccc(OC)cc4)ccc31)[C@H](c1ccc(OCCO)cc1)N1[C@H](c3ccccc3)[C@H](c3ccccc3)OC(=O)[C@H]1[C@@H]2C(=O)N1CCCCCCC1`, 0.4.

Test system in the next experiment: not listed separately
As to the kind of experiment: COS7 lysate on small-molecule microarray, probe aHis, 635 nm (AID 1123).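 Also: z-score combines 667nm fluorescence intensity with signal-to-noise per printed compound spot.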 The following applies: COS7 cell lysate, fluorescence, higher = more signal.
In turn, `NC(=O)NCC#Cc1ccc2c(c1)[C@]1(C(=O)N2)[C@H](C(=O)N2CCCCCCC2)[C@H]2C(=O)O[C@H](c3ccccc3)[C@H](c3ccccc3)N2[C@@H]1c1ccc(O)cc1` displayed a composite z-score of 1.2.

For `COCCOC(=O)N1C(=O)[C@@]2(c3cc(C#CC4=CCCCC4)ccc31)[C@H](C(=O)N1CCN(c3ncccn3)CC1)[C@H]1C(=O)O[C@H](c3ccccc3)[C@H](c3ccccc3)N1[C@@H]2c1ccccc1OCCO`, the composite z-score is 1.8. Still for that read-out and setting: then `COCCOC(=O)N1C(=O)[C@@]2(c3cc(C#CC4(O)CCCCCC4)ccc31)[C@H](c1ccccc1OCCO)N1[C@H](c3ccccc3)[C@H](c3ccccc3)OC(=O)[C@H]1[C@@H]2C(=O)N1CCCCCCC1`, with 2.16.

`CCCCC=C[C@@H](NC(=O)c1ccc(C(F)(F)F)cc1)c1ccccc1` came in with a composite z-score of 0.0379. Molecule `C=CCC(OC(C)=O)[C@@H]1[C@@H](N(Cc2ccc(-c3ccccc3)cc2)C(=O)c2ccc(C)cc2)c2cc(OCCCO)ccc2N1C(=O)c1ccc2ccccc2c1` (stereo not given in full) had a composite z-score of 0.756.

In turn, `CCCCC(=C=CC[C@@H](O)c1cccc(OCCO)c1)CCO` displayed a composite z-score of 0.592. On the same count and under the same terms, the result for `CCOC(=O)C[C@H]1[C@H](OC(=O)Cc2ccc3c(c2)OCO3)[C@@H](NC(=O)c2ccccc2)c2cc(OCCCO)ccc2N1C(=O)Cc1ccc(OC)cc1` reads 1.04; that for `CCCCN1CC=CC23O[C@@H]4C=CCOC(=O)[C@@H]4[C@H]2C(=O)N(C(CO)C(C)C)[C@@H]3C1=O` (stereo not given in full), -0.665; that for `COC(=O)[C@@]1(Cc2ccc(OC)cc2)[C@@H]2[C@@H](CC(=O)[C@H]2CC(=O)C(=O)N2CCCC2)CN1C(=O)c1ccccc1`, 3.45. In the case of `COC(=O)c1c(CC[C@@H](CO)NC(=O)N[C@@H](Cc2ccccc2)Cn2cc(-c3cncn3C)nn2)oc(C(C)=O)c1C(=O)OC`, the composite z-score was determined as 1.95. Same read-out and setting: then `C=CCC(OC(C)=O)[C@@H]1[C@@H](N(Cc2ccc(-c3cccc(C(F)(F)F)c3)o2)C(=O)c2cccc3ccccc23)c2cc(OCCCO)ccc2N1C(=O)c1ccc2ccccc2n1` (stereo not given in full), with 0.385; and `CC(=O)NCCCC[C@@H]1NC(=O)[C@H]2C[C@@H](C(=O)NCCCCCC[N+](C)(C)C)[C@@H](c3ccc(O)cc3)N2C1=O`, with 2.2.

Take `N#Cc1ccc(C(O)C2C=CC3C(=O)NC(=O)C3N2Nc2ccccn2)cc1` (stereo not given): the composite z-score was 0.767.

`C=CCNC(=O)[C@H]1[C@@H]2C(=O)O[C@@H](c3ccccc3)[C@@H](c3ccccc3)N2[C@@H](c2ccccc2OCCO)[C@]12C(=O)N(C(=O)OCCOC)c1ccccc12` registered a composite z-score of 1.96.

The molecule `C=CC[C@]1(C(=O)NCc2ccccc2)COC(c2ccc(OCCCO)cc2)=N1` displayed a composite z-score of 2.75. The molecule `COc1cc2c(cc1O)C(C1CC1)N(Cc1ccc([N+](=O)[O-])o1)CC2` (stereo not given) returned a composite z-score of 1.42. Turning to `CCOC(=O)C[C@H]1[C@H](OC(=O)c2ccc(C(=O)c3ccccc3)cc2)[C@@H](NC(=O)c2ccc3ccccc3c2)c2cc(OCCCO)ccc2N1C(=O)c1ccc2ccccc2n1`, the composite z-score was 0.853. The molecule `CC(C)(C)N1CC=CC23O[C@@H]4/C=C\CCCOC(=O)C4[C@H]2C(=O)N(CCCCCCO)[C@@H]3C1=O` (stereo not given in full) yielded a composite z-score of 0.185. Same read-out and setting: then `CCC[C@@H]1C=C(C(=O)OCC)[C@H](c2ccccc2)N1S(=O)(=O)c1ccc(C)cc1`, with -0.0844. The molecule `O=C1OCCC=C[C@H]2OC34C=CCN(CCN5CCOCC5)C(=O)[C@H]3N(CCCO)C(=O)[C@@H]4C12` (stereo not given in full) had a composite z-score of 1.2.

For the molecule `CCOC(=O)C1=C[C@@H](C(C)(C)C)N(S(=O)(=O)c2ccc(C)cc2)[C@H]1c1ccccc1Cl`, the composite z-score came to 1.72. Same read-out and setting: then `C[C@H]1C2[C@H](Cc3ccccc3)NC(=O)[C@]23C(=O)NCC(=O)N2CCC[C@H]2C(=O)NC/C=C\C/C=C/C3[C@@H]2O[C@]12C` (stereo not given in full), with -0.981; and `COc1ccc([Si](C)(C)[C@@H]2[C@@H](CCO)O[C@]3(C(=O)N(Cc4ccccc4)c4ccc(N5C(=O)c6ccccc6Oc6ccccc65)cc43)[C@H]2C)cc1`, with 0.981. In turn, `COCCOC(=O)N1C(=O)[C@@]2(c3ccccc31)[C@H](C(N)=O)[C@H]1C(=O)O[C@H](c3ccccc3)[C@H](c3ccccc3)N1[C@@H]2c1ccc(OCCO)cc1` gave a composite z-score of 1.74.

In turn, `COCCCNC(=O)[C@@H]1c2ccccc2C(=O)N(Cc2cc(C(F)(F)F)cc(C(F)(F)F)c2)[C@H]1c1ccc(CO)cc1` had a composite z-score of 1.68. Take `NCCCC[C@@H]1NC(=O)[C@H]2C[C@@H](C(=O)NCc3ccc(F)cc3)[C@@H](c3ccc(O)cc3)N2C1=O`: the composite z-score is 2.18. `CC(C)C[C@@H]1NC(=O)[C@H]2C[C@@H](C(=O)NCCCCCNC(=O)CS)[C@@H](c3ccc(O)cc3)N2C1=O` came in with a composite z-score of 2.08. Consider `COC(=O)C(CC#Cc1ccc2c(c1)[C@]1(C(=O)N2)[C@H](c2ccc(O)cc2)N2[C@H](c3ccccc3)[C@H](c3ccccc3)OC(=O)[C@H]2[C@@H]1C(=O)N1CCc2cc(OC)c(OC)cc2C1)C(=O)OC`, for which the composite z-score amounted to 1.72. Turning to `C=CCNC(=O)[C@@H]1[C@H]2C(=O)O[C@H](c3ccccc3)[C@H](c3ccccc3)N2[C@H](c2ccccc2OCCO)[C@@]12C(=O)N(C(=O)OCCOC)c1ccc(C#CCCO)cc12`, the composite z-score was 0.797.

For the molecule `COc1ccc(CCNC(=O)[C@@]2(Sc3ccc(C)cc3)CC(=O)N(Cc3cc(C(F)(F)F)cc(C(F)(F)F)c3)[C@@H]2c2ccc(CO)cc2)cc1`, the composite z-score was determined as 1.16. Same read-out and setting: the result for `Cc1ccccc1C(O)C1C=CC2C(=O)N(c3ccccc3)C(=O)C2N1Nc1ccccc1F` (stereo not given) reads 3.01; that for `NCCCC[C@@H]1NC(=O)[C@H]2C[C@@H](C(=O)NCc3ccc(F)cc3)[C@@H](c3cccc(OCCO)c3)N2C1=O`, 1.46.

Take `Cc1c(NC(=O)/C(C#N)=C/c2ccc(Cl)cc2)c(=O)n(-c2ccccc2)n1C`: the composite z-score is 1.65. Same read-out and setting: then `[N-]=[N+]=NCc1ccccc1C[C@]1(C(=O)N2CCOCC2)N=C(c2ccc(OCCCO)cc2)O[C@H]1c1ccccc1CN=[N+]=[N-]`, with 3.34; and `CCC(CC)C(O)C1C=CC2C(=O)N(C)C(=O)C2N1N1CCCCC1` (stereo not given), with 2.5; and `COCCOC(=O)N1C(=O)[C@@]2(c3cc(C#Cc4ccc(OC)cc4)ccc31)[C@H](c1ccc(OCCO)cc1)N1[C@H](c3ccccc3)[C@H](c3ccccc3)OC(=O)[C@H]1[C@@H]2C(=O)N1CCCCCCC1`, with 2.92.
